# Bioassay records (PubChem BioAssay)
# BH1578 lux ind = inducers of Vibrio cholerae quorum light production without autoinducers, primary screen, BH1578 luxS cqsA deficient, single point; V. cholerae BH1578 lux reporter, luminescence, 6 h; 350,000 tested, 0.16% active; activation, % at 18.7 µM; in the data active = activation mostly above about 9.7%, no sharp cut-off
# 3CLpro inhibitor = SARS-CoV 3CLpro protease inhibitors, primary screen, biochemical, quenched FRET | AID 1706, 2009 | Replicase polyprotein 1ab (Severe acute respiratory syndrome coronavirus), P0C6X7 | inhibition, % at 6 µM | recombinant SARS-CoV 3CLpro, quenched FRET peptide cleavage | 290,000 tested, 0.14% active; in the data active = inhibition above about 12%
# GDH-TPI inh = GDH-TPI coupling enzyme inhibitors, primary screen, artefact control for M. tuberculosis FBA inhibitor project, biochemical, absorbance, full deck; GDH-TPI coupled enzyme counterscreen, NADH absorbance; 360,000 tested, 1.2% active; inhibition, % at 4.8 µM; in the data active = inhibition above about 30%;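 note: 0% = DMSO wells and 100% = wells lacking the enzyme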
# PrPC surface inh = inhibitors of human cell surface prion protein PrPC, primary screen, cell-based, TR-FRET | TR-FRET read-out | 370,000 tested, 0.43% active | inhibition, % at 13.8 µM | Major prion protein (Homo sapiens), P04156; in the data active = inhibition above about 24%; note: 0% = median of the test wells and 100% = reference compound wells
# FBA Mtb inh = Mtb FBA enzyme inhibitors, primary screen, biochemical, fluorescence, strain H37Rv; Fructose-bisphosphate aldolase (Mycobacterium tuberculosis (strain ATCC 25618 / H37Rv)), …; purified M. tuberculosis FBA, fluorescence read-out; inhibition, % at 1 µM; 360,000 tested, 2.3% active; AID 588726, 2011; in the data active = inhibition above about 27%;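 note: 0% = vehicle and 100% = reference inhibitor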
# Target sequence (P9WQA3 whole entry, looked up): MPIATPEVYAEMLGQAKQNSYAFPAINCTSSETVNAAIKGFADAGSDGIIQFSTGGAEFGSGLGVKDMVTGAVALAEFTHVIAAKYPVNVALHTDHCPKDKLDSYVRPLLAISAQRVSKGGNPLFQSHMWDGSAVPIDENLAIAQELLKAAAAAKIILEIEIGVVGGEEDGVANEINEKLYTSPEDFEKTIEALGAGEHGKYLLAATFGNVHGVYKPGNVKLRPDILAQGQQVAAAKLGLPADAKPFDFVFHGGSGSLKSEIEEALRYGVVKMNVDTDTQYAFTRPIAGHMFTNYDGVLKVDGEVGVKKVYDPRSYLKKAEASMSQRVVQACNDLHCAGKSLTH
# Starred values were filed as active, the others as inactive; i = inactive; x = no result shown; + = active, no number. Sampled rows, rich in hits. Any-hit rate of the full collection: about 3.9%.
SMILES,BH1578 lux ind,3CLpro inhibitor,GDH-TPI inh,PrPC surface inh,FBA Mtb inh
CC(=O)Oc1ccccc1/C=C/c1ccc2ccccc2[n+]1C,-1,2,31*,-30,2
Cc1ccc2[nH]c(=O)c3cc(C(=O)NCCC(C)C)sc3c2c1,-2,2,-3,6,15
COc1cccc(C(O)c2nc(-c3ccc(F)c(Cl)c3)cs2)c1 (stereo not drawn),i,x,7,3,4
COc1ccccc1OCc1cc(-c2ccccc2)no1,0,0,-1,2,-2
COc1ccc(CCNC(=S)NC(=O)c2cccc([N+](=O)[O-])c2)cc1OC,i,0,2,-4,0
CCSc1nc(N)c2c3c(sc2n1)CN(C)CC3,x,-4,x,x,x
Cc1cc(=O)oc2cc(Nc3ccccc3)ccc12,0,3,9,4,5
CCCCN1CNC(=S)N(c2ccc(C(=O)OCC)cc2)C1,0,1,9,2,-5
COC(=O)c1ccc(/C=N/Nc2nc3ccccc3[nH]2)cc1,i,1,14,4,1
COC[C@@H](O)[C@H]1OCc2cc(OC)ccc2[C@@H]1/C=C/c1ccccc1,x,x,x,-2,x
CN=CC1=C(O)c2ccccc2C1=O,2,4,35*,-9,2
Cc1ccc(C(=O)N/N=C\c2ccc(-c3ccc(Cl)cc3)o2)cn1,i,-1,31*,-3,2
O=C1N(c2ccccc2)CC2C(c3ccccc3)C(c3ccccc3)N3CCCC123 (stereo not drawn),x,x,x,2,x
Cc1ccccc1-n1nc(C)c(N=O)c1N,0,4,5,-25,113*
Cc1cccc(Nc2nc(N)c([N+](=O)[O-])c(N3CCN(C)CC3)n2)c1,0,-10,33*,-14,-2
COc1cc(/C=N/NC(=O)c2cc3ccccc3[nH]2)ccc1O,i,-9,41*,-8,-1
O=C(Nc1ccc(-c2nc3ccccc3[nH]2)cc1)c1ccco1,-5,3,42*,x,-1
Cc1nc(N)nc(-c2ccccc2O)n1,17*,-1,-3,2,5
C/C(=N\NC(=O)c1ccccc1Cl)c1c(O)n(C2CCCCC2)c(=O)[nH]c1=O,-6,4,37*,3,-6
O=C(c1cc2c(=O)n3ccccc3nc2s1)N1CCc2ccccc2C1,x,-5,x,x,x
CCC(C)Sc1cc(-c2nc3ccc(C)cn3c2NCc2ccccc2)ccc1OC (stereo not drawn),0,x,10,11,64*
CC(C)(C)NC(=O)c1ccc2c3c(cccc13)CC2,i,4,9,0,13
O=C(Nc1ccccc1C(F)(F)F)OC1CC2CC1[C@H]1CCCCN1C2 (stereo partly drawn),x,x,x,-7,x
CN(/C=C/C(=O)C(F)(F)F)Cc1ccccc1,i,3,32*,-4,-1
CCOc1ccc(NC(=O)C/C(C)=N/NC(=O)COc2ccc(Br)cc2C)cc1,-9,0,6,2,-4
SMILES,BH1578 lux ind,3CLpro inhibitor,GDH-TPI inh,PrPC surface inh,FBA Mtb inh
COc1ccc2cc(C(=O)NCc3ccccc3)[nH]c2c1,0,2,-6,12,6
CC(C)c1ccc(N(C(=O)c2ccco2)C(C(=O)NC2CCCC2)c2ccncc2)cc1 (stereo not drawn),0,7,-2,7,1
O=S(=O)(Nc1ccc(-c2nc3cccnc3s2)cc1)c1ccccc1F,-1,2,62*,-2,+
CC(C)c1ccc(NC(=O)CN2CCN(c3ccccn3)CC2)cc1,2,6,5,-6,2
N#C/C(=N\Nc1cc(Cl)cc(Cl)c1)c1nnc2n1CCCCC2,i,1,33*,-4,-4
CC1(C)Cc2cccc(OCC(=O)OCC(=O)Nc3ccc(S(N)(=O)=O)cc3)c2O1,i,x,15,2,3
COc1ccc(C2C(C(C)=O)=C(O)C(=O)N2CCc2ccccc2)c(OC)c1 (stereo not drawn),-2,5,37*,0,-3
CCOC(=O)c1cc2c(=O)n3ccccc3nc2n(C(C)C)c1=NC(=O)c1ccncc1,-3,2,9,-20,123*
O=c1[nH]c2cc3c(cc2cc1CN(CCO)S(=O)(=O)c1ccccc1)OCCO3,0,-1,37*,x,26
CC(C)n1c(=O)c2ccccc2n1Cc1cn(Cc2ccccc2)nn1,x,x,x,3,115*
CCOc1ccc(C2/C(=C(\O)c3ccc4c(c3)OCCO4)C(=O)C(=O)N2CCN2CCOCC2)cc1OC (stereo not drawn),i,-3,34*,-2,0
Fc1ccc(C(CCNCc2ccccn2)c2ccc(Cl)cc2)cc1 (stereo not drawn),-10,-5,15,x,1
CC1(C)S/C(=N/N=C/c2ccco2)NC1=O,-1,0,55*,3,-1
O=C(N/N=C/c1cc(Br)c(O)c(Br)c1)c1cccnc1,i,4,31*,-1,0
CCOc1ccc2[nH]c(=O)c(=O)[nH]c2c1,i,-1,35*,3,3
Cc1ccccc1NC(=O)C1CC(=O)N(c2ccc3c4c(cccc24)CC3)C1 (stereo not drawn),25*,2,8,-4,0
N#Cc1nc(-c2ccccc2F)oc1NCCc1ccccc1,i,8,-5,10,122*
N#Cc1cccnc1N1CCN(C(=O)c2ccccc2)CC1,0,1,12,-5,20
CCN(CC)c1ccc(/C=N/NC(=O)Nc2ccccc2)cc1,0,3,32*,7,15
C[C@@H]1CN([C@@H](C)CO)C(=O)CCCn2nncc2CO[C@H]1CN(C)C(=O)Nc1cccc2ccccc12,1,x,0,-2,29*
COc1cccc(N2CCN(S(=O)(=O)c3ccc4c(c3)N(C(C)=O)CCO4)CC2)c1,i,3,10,-4,6
CCCS(=O)(=O)Nc1c(C(=O)O)[nH]c2ccc(OC)cc12,0,-2,1,-1,129*
O=C(c1ccccc1)N1N=C(c2ccccc2)CC1c1ccccc1 (stereo not drawn),i,3,19,-5,-2
CCCc1cc(NCCCO)n2c(nc3ccccc32)c1C#N,1,4,7,-2,+
COc1cccc(NC2=NC3(CCCCC3)N=C(N)N2)c1,0,-1,0,-1,0
CCCC(=O)NC1=C(N2CC2)C(=O)C(NC(=O)CCC)=C(N2CC2)C1=O,11,x,33*,-33,-2
